Experimental data: PubChem BioAssay (NCI)
About 79,000 compounds went through this panel and 15% of them were active in at least one assay; those are over-represented in the sample as a whole. Calls of active or inactive are those of the source. Rule as the data show it: active = growth inhibition above about 70%; inactive = the rest.

Assay: NCI Yeast Anticancer Drug Screen. Data for the sgs1 strain (AID 173);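 also: 0% = growth of vehicle-only control cultures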
Details: S. cerevisiae sgs1 mutant, active compounds read high
Description: Growth inhibition of yeast strains with defined genetic alterations is measured as a screen for potential anti-cancer activity. Selected strains with alterations in DNA damage repair or cell cycle control were exposed to compounds and growth inhibition was measured relative to vehicle treated controls. The strain used in this assay is sgs1

Measured: growth inhibition

CC(=O)O/N=C/c1c2ccccc2cc2ccccc12
inactive: at 1.2 µM -1% | at 3.7 µM -1% | at 11.0 µM 3% | at 33.0 µM 29% | at 100.0 µM 58%

Cc1c(N=Nc2ccc(Cl)cc2)c(C)n(C2OC(CO)C(O)C(O)C2O)c(=S)c1C#N (stereo not given)
inactive: at 1.2 µM 1% | at 3.7 µM 5% | at 11.0 µM 12% | at 33.0 µM 55%
active: at 100.0 µM 82%

C[n+]1c(-c2ccc(NC(=O)c3ccc(C(=O)Nc4ccc(-c5cn6ccccc6[n+]5C)cc4)cc3)cc2)cn2ccccc21
inactive: at 1.2 µM -2% | at 3.7 µM 1% | at 11.0 µM 29%
active: at 33.0 µM 83% | at 100.0 µM 93%

Nc1cccc2cc(Cl)cnc12
inactive: at 1.2 µM -32% | at 3.7 µM -31% | at 11.0 µM -14% | at 33.0 µM 0% | at 100.0 µM 64%

c1ccc(C2=NNC3c4ccccc4-c4ccccc4N3C2)cc1 (stereo not given)
inactive: at 1.2 µM -3% | at 3.7 µM -4% | at 11.0 µM -5% | at 33.0 µM 2% | at 100.0 µM 16%

COc1ccc(/C=C2\CCc3ccccc3C2=O)cc1OC
active: at 100.0 µM 93%
inactive: at 1.2 µM -6% | at 3.7 µM -26% | at 11.0 µM -12% | at 33.0 µM 35%

CC1=Cc2ccc(C)cc2C(=O)C1=O
active: at 33.0 µM 99% | at 100.0 µM 99%
inactive: at 1.2 µM -1% | at 3.7 µM 8% | at 11.0 µM 65%

CCCCCCCCCCCCCCCCCN
inactive: at 1.2 µM -46% | at 3.7 µM -3% | at 11.0 µM 58%
active: at 33.0 µM 97% | at 100.0 µM 96%
